# From PMC5540273 (PLoS ONE, 2017)
# Columns and labels:
# Settings in all cases: concentration: 1 μM, replicates: in singlicate; n = 1
# CDC2L2 = system: CDC2L2
# CDC2L5 = system: T1, CDC2L5
# T1 construct: gene CDK13
# CDK11 = system: T2, CDK11
# T2 construct: gene CDK19
# CDK2 = system: CDK2
# CDK3 = system: CDK3
# CDK4-cyclinD1 = system: CDK4-cyclinD1
# CDK4-cyclinD3 = system: CDK4-cyclinD3
# CDK4 = system: CDK4
# CDK5 = system: CDK5
# CDK7 = system: CDK7
# CDK8 = system: CDK8
# CDK9 = system: CDK9
# CDKL1 = system: CDKL1
# CDKL2 = system: CDKL2
# CDKL3 = system: CDKL3
# CDKL5 = system: CDKL5
# CHEK1 = system: CHEK1
# CHEK2 = system: CHEK2
# CIT = system: CIT
# CLK1 = system: CLK1
# 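Note: KINOMEscan kinase panel screen.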
Structure (SMILES),%Inh (CDC2L2) [%],%Inh (CDC2L5) [%],%Inh (CDK11) [%],%Inh (CDK2) [%],%Inh (CDK3) [%],%Inh (CDK4-cyclinD1) [%],%Inh (CDK4-cyclinD3) [%],%Inh (CDK4) [%],%Inh (CDK5) [%],%Inh (CDK7) [%],%Inh (CDK8) [%],%Inh (CDK9) [%],%Inh (CDKL1) [%],%Inh (CDKL2) [%],%Inh (CDKL3) [%],%Inh (CDKL5) [%],%Inh (CHEK1) [%],%Inh (CHEK2) [%],%Inh (CIT) [%],%Inh (CLK1) [%]
CC(=O)Nc1cn2nc(Oc3cccc(NC(=O)c4cccc(C(F)(F)F)c4)c3)ccc2n1,14,0,29,2,24,0,0,0,0,0,70,0,48,44,6,0,0,0,99.8,5
Cc1cc(-c2c(-c3ccc(F)cc3)ncn2CCCN2CCOCC2)nc(N)n1 [SB-222517],8,0,22,0,18,0,0,24,14,11,0,0,30,0,35,7,0,0,2,0
COC(=O)Nc1nc2ccc(Oc3ccc(NC(=O)Nc4cc(C(F)(F)F)ccc4F)cc3)cc2[nH]1.Cl [GW654607],4,6,87,30,18,0,0,26,17,97.4,84,0,21,96.7,100,0,0,16,87,52
Cc1ccc(NC(=O)c2ccnc(N3CCCCC3)c2)cc1-c1ccc(C(=O)NCC2CC2)cc1 [GW775610],0,0,0,36,0,20,0,0,8,0,39,1,9,33,0,75,0,39,38,11
O=C(Nc1n[nH]c2nc(-c3cccc(O)c3)ccc12)C1CC1 [SB-711805],0,46,0,38,49,20,25,15,0,23,0,0,30,80,0,9,0,25,21,20
COc1cccc(NC(=O)NCCNc2ccnc(Nc3ccc(F)cc3)n2)c1 [GSK1379879],27,0,22,0,0,9,1,0,0,0,27,0,0,15,0,0,0,0,6,17
Cc1ccc(Nc2ccnc(Nc3ccc(C)c(F)c3)n2)cc1O.Cl [GW582868],0,0,6,0,0,0,5,0,0,0,0,0,9,40,0,0,0,0,28,13
CS(=O)(=O)c1cccc(CNc2nc(Nc3ccc4c(c3)CCC(=O)N4)ncc2C(F)(F)F)c1,0,0,0,30,12,0,0,6,22,80,0,8,23,37,10,0,0,0,37,46
CN(C)CCOc1ccc(-c2cc(-c3ccc(Cl)c(O)c3)c(-c3ccncc3)[nH]2)cc1.Cl.Cl [SB-684387],14,0,6,0,0,9,15,39,0,21,38,18,28,39,0,0,7,33,90.8,32
Cc1ccc(NC(=O)c2ccc(Cl)c(Cl)c2)cc1-c1ccc(C(=O)Nc2ccncc2)cc1 [GSK1398460],14,0,13,0,5,0,0,0,0,0,0,2,1,13,0,4,22,0,97.6,39
CCNc1nccc(-c2c(-c3ccc(F)cc3)ncn2C2CCN(C)CC2)n1,16,0,19,0,0,0,0,0,0,0,0,0,30,0,0,0,7,0,30,35
Cl.N#CCc1ccc(Nc2nccc(Nc3ccc(Oc4ccccc4)cc3)n2)cc1 [GW639905],1,0,0,0,4,0,3,0,0,0,0,0,3,55,0,0,38,0,41,23
CN(c1ccc2c(c1)nc(NCc1ccccc1)n2C)c1ccnc(Nc2ccc(CS(C)(=O)=O)cc2)n1.Cl [GW811603],80,49,24,0,0,35,0,34,0,20,79,15,20,0,16,9,0,0,55,31
Cn1cc(-c2ccc3c(c2)CCN3C(=O)Cc2cc(F)cc(C(F)(F)F)c2)c2c(N)ncnc21 [GSK2635225],24,0,95.2,6,4,0,0,32,0,11,91.8,7,11,24,0,0,8,0,28,11
CN(c1ccc(F)c(NC(=O)c2cccc(OC(C)(C)C#N)c2Cl)c1)c1ccc2nc(NC(=O)C3CC3)sc2n1,0,0,0,0,1,4,7,12,0,24,2,0,0,27,0,0,0,13,93.7,0
CNc1nccc(-c2ccc3c(N)n[nH]c3c2)n1 [GSK2206003],17,0,0,23,19,7,0,31,0,23,32,11,18,17,0,0,0,51,86,97.1
NCCC(NC(=O)c1cc(Br)c(-c2ccnc3[nH]ccc23)s1)c1ccccc1.O=C(O)C(F)(F)F.O=C(O)C(F)(F)F (stereo not drawn) [GSK1307810],6,0,58,0,6,38,0,27,0,47,100,35,2,0,0,0,0,41,98.5,41

Structure (SMILES),%Inh (CDC2L2) [%],%Inh (CDC2L5) [%],%Inh (CDK11) [%],%Inh (CDK2) [%],%Inh (CDK3) [%],%Inh (CDK4-cyclinD1) [%],%Inh (CDK4-cyclinD3) [%],%Inh (CDK4) [%],%Inh (CDK5) [%],%Inh (CDK7) [%],%Inh (CDK8) [%],%Inh (CDK9) [%],%Inh (CDKL1) [%],%Inh (CDKL2) [%],%Inh (CDKL3) [%],%Inh (CDKL5) [%],%Inh (CHEK1) [%],%Inh (CHEK2) [%],%Inh (CIT) [%],%Inh (CLK1) [%]
CC(C)c1nc(-c2cccc(NS(=O)(=O)c3c(F)cccc3F)c2)c(-c2ccnc(Nc3ccc(N4CCOCC4)nc3)n2)s1.Cl [GSK1723980],0,79,0,99.1,99.7,96.2,56,94.4,98.9,62,6,75,74,98.9,24,97.8,0,13,97.5,0
CN(C)CCNS(=O)(=O)c1ccc(-c2ccnc3[nH]ccc23)cc1 [GSK977620],0,0,5,0,0,0,0,11,0,45,0,0,0,8,0,0,35,27,27,88
COc1cc(Nc2ccnc3cc(-c4ccncc4)ccc23)cc(OC)c1OC.Cl [GW494610],0,0,2,1,1,39,0,27,0,0,43,0,100,8,11,0,0,0,41,9
O=C1NC(=O)C(c2ccccc2Cl)=C1Nc1cccc(Cl)c1 [SB-342409],13,0,0,1,14,7,33,0,0,42,0,0,16,11,0,0,7,0,7,54
CN(c1ccc(NC(=O)Nc2cccc(Cl)c2)cc1)c1ccnc(N)n1.Cl [GW830707],12,43,77,9,0,57,0,4,5,24,85,0,0,39,0,0,0,7,9,0
Fc1cc(Cl)ccc1Nc1ccnc2cc(-c3ccc(CN4CCOCC4)o3)ccc12 [GW560109],0,0,0,0,18,0,0,0,0,0,0,0,0,58,0,0,12,46,43,17
COc1cccc(C2=C(Nc3cccc(O)c3)C(=O)NC2=O)c1 [SB-390771],15,0,0,18,13,0,0,0,0,98.3,17,0,86,7,0,0,0,0,4,73
COc1ccc(C2=C(Nc3cccc(O)c3)C(=O)NC2=O)cc1 [SB-390766],0,0,93.8,98.3,42,20,9,35,0,0,0,0,0,7,32,3,2,0,4,86
CCn1c(-c2nonc2N)nc2c(-c3ccccc3)ncc(OCCCN)c21.O=C(O)C(F)(F)F.O=C(O)C(F)(F)F [GSK260205],0,0,0,0,0,0,0,0,0,0,1,0,7,31,0,0,0,0,98.9,14
COc1cc(Nc2nccc(N3CCC(NS(=O)(=O)c4ccc(NC(C)=O)cc4)CC3)n2)cc(OC)c1OC [GSK1379825],0,0,0,0,7,16,0,0,0,0,31,0,19,24,0,0,0,0,17,2
Nc1ncnc2scc(-c3ccc(NC(=O)Cc4cc(F)ccc4F)cc3)c12.O=C(O)C(F)(F)F [SB-731254-M],36,0,99,0,0,0,11,0,2,0,93.8,0,30,28,2,5,9,0,12,16
Fc1cc(Cl)ccc1Nc1ccnc2cc(-c3ccc(CN4CCSCC4)o3)ccc12 [GW560106],0,0,1,0,0,35,0,53,0,0,53,0,100,8,0,0,0,79,29,8
O=C(O)C(F)(F)F.O=c1[nH]ccc2nc(N[C@@H]3CCNC3)nc(Nc3cc(Cl)cc(Cl)c3)c12 [GSK2188764],24,0,2,0,30,38,23,13,44,85,0,34,37,24,0,0,100,85,67,82
N#CC1(c2cccc(C(=O)Nc3cccc(Oc4ccc5nc(NC(=O)C6CC6)sc5n4)c3)c2)CC1,0,6,24,0,0,15,1,0,0,12,35,0,14,95.8,79,0,0,0,94.2,8
Cl.Cl.NCC(NC(=O)c1cc(-c2cccnc2)c(-c2ccnc3[nH]ccc23)s1)c1ccccc1 (stereo not drawn) [GSK1323434],9,0,8,3,26,39,0,79,0,50,43,1,66,23,0,0,0,55,100,71
COC(=O)Nc1nc2ccc(Oc3ccc(CC(=O)Nc4cc(C(F)(F)F)ccc4F)cc3)cc2[nH]1 [GW680903],8,0,0,0,11,27,4,10,0,0,0,0,2,14,0,0,0,20,68,24
